# Compound activity: PubChem, several laboratories
# An excerpt weighted towards active compounds, which were near 22% of everything screened.
# CYP2C9 act – CYP2C9 (human) activation; P11712; recombinant CYP2C9, luciferin-H conversion, luminescence; stronger effect = higher value; factor 1 = untreated enzyme, 0 = blocked; activation factor at 5 µM; hit rate 1.4% among 96,000; AID 1024;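 active means activation factor of 2 or more for CYP2C9 at a 5 µM dose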;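 further: 0 = sulfaphenazole-blocked wells and 1 = vehicle-only wells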
# cytoskel mod – modifiers of cytoskeleton assembly; HUVEC TNFa F-actin phalloidin imaging, high content; inhibition, % at 2 µM; hit rate 0.18% among 91,000; AID 836;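 active means inhibition above the batch mean plus 3 SD and confirmed as a hit by visual image inspection, cut at about 30% in these data, passing the limit was not always enough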
# CYP2C9 inh – inhibitors of human CYP2C9; P11712; CYP2C9 Supersomes, luciferin-H conversion, luminescence; inhibition, % at 5 µM; hit rate 20% among 96,000;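 active means blocking of liver enzyme CYP2C9 beyond about 50% at 5 µM, limit read from the data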
# CYP2C19 inhib – human CYP2C19 inhibition. CYP2C19 Supersomes, luciferin-H EGE luminescence, 30 min. hit rate 21% among 96,000. P33261. inhibition, % at 5 µM;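 active means CYP2C19 inhibition above a set limit at 5 µM in the primary screen, cut at about 50% in these data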;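 further: plate controls were negative control wells for no effect and 2.5 mM tranylcypromine positive control for full effect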
# Target sequence (P33261 whole entry, looked up): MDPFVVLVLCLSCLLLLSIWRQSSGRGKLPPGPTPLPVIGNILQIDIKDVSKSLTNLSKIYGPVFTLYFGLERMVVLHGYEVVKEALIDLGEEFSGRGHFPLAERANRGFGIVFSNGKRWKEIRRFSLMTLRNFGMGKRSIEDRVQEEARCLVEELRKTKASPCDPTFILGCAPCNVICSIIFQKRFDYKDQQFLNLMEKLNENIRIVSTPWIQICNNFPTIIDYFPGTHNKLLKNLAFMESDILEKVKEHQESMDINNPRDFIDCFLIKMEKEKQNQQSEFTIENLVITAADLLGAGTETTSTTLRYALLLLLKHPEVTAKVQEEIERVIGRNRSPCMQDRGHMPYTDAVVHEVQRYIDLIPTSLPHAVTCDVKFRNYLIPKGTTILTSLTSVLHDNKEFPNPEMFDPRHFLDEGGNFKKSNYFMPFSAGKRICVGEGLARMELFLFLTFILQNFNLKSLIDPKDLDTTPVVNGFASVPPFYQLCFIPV
# E-sel TNF inh – blocks E-selectin expression induced by TNF alpha | HUVEC TNFa-induced E-selectin immunofluorescence, high content | inhibition, % at 2 µM | hit rate 0.71% among 120,000;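 active means inhibition above the batch mean plus 3 SD, and confirmed as a hit on visual image review, cut at about 43% in these data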;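 further: 0% = TNF-stimulated DMSO wells and 100% = unstimulated control wells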
# CYP2C19 act – increases human CYP2C19 enzyme activity. recombinant CYP2C19, luciferin-H EGE luminescence; stronger effect = higher value; 0 = fully inhibited enzyme, 1 = untreated enzyme. P33261. 96,000 tested, under 10 active. activation factor at 5 µM;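 active means activation factor of at least 2 at 5 µM in the primary screen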;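 further: 0 = wells with 2.5 mM tranylcypromine and 1 = vehicle-only wells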
# Active calls of the source: *; · = no result given.
SMILES,CYP2C9 act,cytoskel mod,CYP2C9 inh,CYP2C19 inhib,E-sel TNF inh,CYP2C19 act
COc1ccccc1-c1cc(C(=O)N2CCN(c3ccccc3OC)CC2)no1,2.7*,-2,-172,54*,-12,0.5
O=C(Nc1nc(=S)ss1)c1c(F)cccc1F,0.2,-4,80*,-2,5,1
COc1ccc(S(=O)(=O)CCc2nnc(NC(=O)c3cccs3)s2)cc1,0.9,-1,10,2,-30,1
CC(C)(O)C1=NOC(c2ccccc2)C1 (configuration not stated),1,-6,-3,-4,-5,1
CC(=O)CCc1ccc(OCCCCn2cncn2)cc1,0.8,-1,24,47,-8,0.5
CCOc1ccccc1N1CCN(C(=O)C(Sc2ccccc2)c2ccccc2)CC1 (configuration not stated),0.6,18,42,51*,-52,0.5
Cc1ccc(Sc2nnc(-c3ccccc3)cc2C#N)cc1,0.7,-8,30,11,-17,0.9
CCOC(=O)c1ccc(NS(=O)(=O)CC)cc1,0.2,3,80*,67*,-4,0.3
C=CCOC(=O)C1=C(C)Nc2nnnn2C1c1cccc(OC)c1OC (configuration not stated),0.2,·,83*,59*,-4,0.4
Cc1ccc(C)c(SCC(=O)NC(=O)Nc2ccc3c(c2)OCCO3)c1,·,·,·,·,-7,·
O=C(CCN1CCC(c2ccccc2)C1)c1cccs1 (configuration not stated),0.8,11,25,78*,-80,0.2
O=C(c1ccc2c(c1)OCCO2)N1CCCCC1,1,·,-2,12,-12,0.9
Cc1ccccc1-c1nnc(SCC(=O)Nc2ccc3c(c2)OCCO3)n1N,0.3,2,73*,40,·,0.6
Cc1oc2ccc(O)c(CN3CCOCC3)c2c1C(=O)c1ccc(Cl)cc1,0.5,·,52*,59*,·,0.4
O=C1C(c2ccc(F)cc2)N(Cc2ccc3c(c2)OCO3)C(=O)CN1C1CCCCCC1 (configuration not stated),0.4,-18,56*,36,18,0.6
Cc1ccc(N(C)C(=O)N2CCN(S(=O)(=O)c3ccc4ccccc4c3)CC2)cc1,0.7,9,34,57*,-77,0.4
COc1cc(C2C(C#N)=C(N)Oc3cc(N(C)C)ccc32)cc2c1OCO2 (configuration not stated),0.5,-4,55*,51*,·,0.5
S=C(NCc1ccco1)Nc1ccc(Cl)c(Cl)c1,0.6,-19,36,53*,34,0.5
CCN1CCN(C(=O)C2c3cc(OC)c(OC)cc3C(=O)N(C)C2c2ccc(SC)cc2)CC1 (configuration not stated),·,-10,·,·,6,·
CC(C)CNC(=O)CSc1nnc(-c2ccccn2)n1Cc1ccccc1,0.3,18,72*,80*,-8,0.2
COc1ccc(NC(=O)Nc2ccc(Cc3ccncc3)cc2)cc1OC,0.2,-21,78*,77*,17,0.2
NC(=O)[C@@H]1CCCNc2c(F)cc([N+](=O)[O-])cc2C(=O)N[C@@H](CO)C(=O)NCC(=O)N1,·,·,·,·,-14,·
Cc1ccc(OCCn2c(C3CC(=O)N(Cc4ccccc4)C3)nc3ccccc32)cc1 (configuration not stated),0.2,19,84*,33,·,0.7
O=C(c1ccco1)N1CCN(C(c2ccccc2Cl)c2nnnn2CC2CCCO2)CC1 (configuration not stated),1.1,-9,-9,-11,-3,1.1
COC(=O)c1cc(F)c(-n2cncn2)c(F)c1,0.9,-11,9,70*,-17,0.3
SMILES,CYP2C9 act,cytoskel mod,CYP2C9 inh,CYP2C19 inhib,E-sel TNF inh,CYP2C19 act
Cc1cc(C(F)(F)F)nn1CC(=O)NNC(=S)Nc1ccc(F)cc1,0.7,11,32,31,-22,0.7
CCOc1cc(S(=O)(=O)NCc2ccccn2)ccc1Cl,·,-9,·,·,8,·
O=C(CCN1C(=O)c2ccccc2C1=O)Nn1cnnc1,0.1,·,90*,-2,·,1
CCN(Cc1ccccc1)S(=O)(=O)c1ccc(S(=O)(=O)N(Cc2ccccn2)Cc2ccco2)cc1,0.5,·,46,31,3,0.7
COc1ccc(-c2noc(CCC(N)=O)n2)cc1OC,1.1,12,-10,3,80*,1
Nc1ccc(CCc2nc3ccccc3o2)cc1,0.2,-21,76*,96*,·,0
O=S(=O)(c1ccc2ccccc2c1)N1CCCCC1,2.5*,6,-155,33,7,0.7
CC(=O)c1cc(CN2CCN(C3CCCCC3)C(CCO)C2)cs1 (configuration not stated),·,·,·,·,1,·
O=C(CCCc1nc(-c2ccc(Cl)cc2)no1)Nc1cccnc1,0.3,-4,75*,52*,2,0.5
O=C(CN(Cc1ccccc1C(F)(F)F)C(=O)CNC(=O)c1ccco1)NC1CCCC1,0.8,-28,16,11,-5,0.9
Fc1ccccc1CSc1nnc(-c2ccccc2)o1,0.2,0,77*,87*,-1,0.1
O=C(c1ccccc1)C(CCC(CN1CCOCC1)C(=O)c1ccccc1)CN1CCOCC1 (configuration not stated),0.7,0,32,69*,10,0.3
C/C(=N\NC(=O)C(C)Nc1cccc(Cl)c1)c1ccc([N+](=O)[O-])cc1 (configuration not stated),·,·,·,·,-4,·
CC(=O)c1cccc(NC(=O)N2CCCC2C(=O)Nc2cccc(C)c2C)c1 (configuration not stated),0.1,8,88*,90*,·,0.1
COc1ccc(NC(=O)Cn2c(=O)sc3ccccc32)c(OC)c1,0.5,-3,50,90*,·,0.1
CC(C)OC(=O)CC(=O)CSc1nc2c(cc1C#N)CCCC2,0.7,·,29,16,-1,0.8
Cc1cc(C)cc(OCC(=O)OCC(=O)c2c(N)n(C)c(=O)n(C)c2=O)c1,1,·,-1,30,12,0.7
Fc1ccc(-c2nn3c(C4COc5ccccc5O4)nnc3s2)cc1 (configuration not stated),0.5,-12,49,7,0,0.9
COc1ccc(C(=O)NC2CCCCCC2)cc1S(=O)(=O)Nc1ccc(Br)cc1,0.9,-5,13,-13,6,1.1
Cc1onc(-c2c(F)cccc2Cl)c1C(=O)NC(=S)NC1CCS(=O)(=O)C1 (configuration not stated),·,·,·,·,-3,·
Cc1nn(C(C)C(=O)N2CCN(c3ccccn3)CC2)c(=O)c2cc3occc3n12 (configuration not stated),0.8,·,16,12,-37,0.9
O=C(Cc1ccccc1)Nc1nc(-c2cccs2)cs1,0.6,-11,44,49,19,0.5
CCCC(=O)Nc1ccccc1-c1nnn(CC(=O)Nc2ccc(OC)cc2)n1,0.7,-20,33,20,-1,0.8
O=C(COC(=O)c1cccnc1SCC(=O)NCc1ccccc1)NCc1ccccc1,0.6,9,39,68*,-3,0.3
CCc1ccc(OCC(=O)Nc2cc(S(=O)(=O)CC)ccc2O)cc1,0.2,11,79*,3,-44,1
Cc1ccc(NC(=O)CC2C(=O)NC3CCCCC3N2C(=O)c2ccc(F)cc2)cc1C (configuration not stated),0.4,12,64*,8,7,0.9
O=C(Cn1cnc2c(oc3ccccc32)c1=O)c1ccccc1,0.7,-17,28,4,13,1
CC1CC(N(C(=O)C2CC2)c2ccccc2)c2ccccc2N1C(=O)C1CC1 (configuration not stated),0.9,-3,7,39,0,0.6
